The source made the active and inactive calls. The calls were made as follows: active = hit-call score of the fitted dose curve at least 0.9, where 1 is the maximum; inactive = score below 0.9.
Read-out: Ezrin (EZR), EZR (gene 7430)
Assay: LTEA_HepaRG_EZR: Life Technologies and Expression Analysis (LTEA) Assay for Ezrin (EZR) using HepaRG (AID 2283491)
Settings: mRNA level, 48 h; actives raise or lower the signal
Protocol: It is a marker of Cellular remodeling.Data from the assay component LTEA_HepaRG_EZR was analyzed into 1 endpoint. This assay endpoint, LTEA_HepaRG_EZR, was analyzed with bidirectional fitting relative to DMSO as the negative control and baseline of activity. Using a type of inducible reporter, measures of mRNA induction for gain or loss-of-signal activity can be used to understand regulation of transcription factor activity. To generalize the intended target to other relatable targets, this assay endpoint is annotated to the membrane protein intended target family, where the subfamily is Cellular remodeling.
A total of 1060 chemcials from the ToxCast library were tested in eight-point concentration-response experiments. Cell culture and cytotoxicity assays were conducted at Thermo Fisher Scientific's Custom Services facility (Madison, WI). A single lot of human HepaRG cells (Thermo Fisher Scientific, Frederick, MD) was used for the cell culture experiments. 96-well format collagen type I coated plates of human HepaRG cells were prepared using established methods. Briefly, cryopreserved HepaRG cells were thawed, plated at a density of approximately 100,000 cells/well in HepaRG Thaw, Plate, and General Purpose media (HPRG770, Thermo Fisher Scientific), and incubated for 48 hours. 0.5% DMSO was selected as vehicle control to balance the requisite need of DMSO in HepaRG cultures to maintain differentiation (for example, baseline metabolism, proportions of hepatocytes vs. cholangiocytes), while enabling further hepatic receptor pathway activation (for example, PXR and CAR) in response to chemical exposure. 48 hours after plating, the culture medium was replaced with HepaRG Serum-Free Incudtion Media. Cells were exposed to each test chemical in duplicate and maintained in CO2 incubators for another 48 hours. Chemical plates were thawed to room temperature and 200x concentrations of treatment groups were prepared. 8-point conentration-reponse curves were made with the highest exposure at 100 uM, followed by half-log dilutions, all in 0.5% DMSO. Each test plate contained variouse controls, induction positive controls (1mM phenobarbital), cytotoxicity positive controls ([…] aflatoxin B1), vehicle controls (0.5% DMSO), and total lysis controls (0.5% DMSO). Cell morphology images were taken using an Essen IncuCyte FLR automated microscope, with six 96-well plates imaged in about 24 minutes. Images were captured and exported and JPEG files. Spent culture media was transfered to black-well plates for the LDH assay, and remaining media was sorted at -80 C for later use. Cells were treated with RLT buffer and frozen until shipped for gene expression analysis. Total RNA was isolated from the cell suspension in 75 uL of Buffer RLT (Qiagen, Germantown, MD 20874) by Quintiles/Expression Analysis (Durham, NC) using a custom isolation procedure. Total RNA from each plate well was transferred to a preamplification plate. Fluidigm's 96.96 Dynamic ArrayTM (Fluidigm, Amsterdam, the Netherlands) technology was used for gene expression analyses by quantitative reverse transcription polymerase chain reaction (qRT-PCR, performed by Quintiles/Expression Analysis, Durham, NC)89. Standard TaqManTM Assays (Applied Biosystems/ThermoFisher Scientific, Foster City, CA) were used to assess the expression of 93 genes selected based on their selectivity and sensitivity to important hepatic receptors known to be modulated by environmental chemicals; importance in human hepatocyte functionality; and hepatotoxicity. Three "housekeeping" endogenous control genes were also included and used for normalization: actin beta (ACTB), Glyceraldehyde 3 phosphate dehydrogenase (GAPDH) and RNA Polymerase II Subunit A (POLR2A). qRT-PCR was conducted according to the manufacturer's protocol.

| SMILES | outcome | AC50 |
| --- | --- | --- |
| CCOC(=O)C(C)OC(=O)c1cc(Oc2ccc(C(F)(F)F)cc2Cl)ccc1[N+](=O)[O-] (stereo not given) | inactive |  |
| CCCCC(O)(Cn1cncn1)c1ccc(Cl)cc1Cl (stereo not given) | inactive |  |
| CC(C)N1C(=O)c2ccccc2NS1(=O)=O | inactive |  |
| CC1(C)C(C=C(Cl)Cl)C1C(=O)OC(C#N)c1cccc(Oc2ccccc2)c1 (stereo not given) | inactive |  |
| CNC(=O)N(C)c1nnc(C(C)(C)C)s1 | inactive |  |
| CCOP(=S)(OCC)Oc1nc(Cl)n(C(C)C)n1 | inactive |  |
| CCOc1cc(C(C)(C)C)ccc1C1COC(c2c(F)cccc2F)=N1 (stereo not given) | inactive |  |
| COP(=O)(OC)O/C(C)=C/C(=O)N(C)C | inactive |  |
| COC(=O)NC(=S)Nc1ccccc1NC(=S)NC(=O)OC | inactive |  |
| CCN(CC)C(=O)C(C)Oc1cccc2ccccc12 (stereo not given) | inactive |  |
| CCCN(CC)CC1COC2(CCC(C(C)(C)C)CC2)O1 (stereo not given) | inactive |  |
| COP(=S)(OC)SCn1nnc2ccccc2c1=O | inactive |  |
| N#Cc1c[nH]cc1-c1cccc2c1OC(F)(F)O2 | inactive |  |
| COC(=O)c1c(C(F)F)nc(C(F)(F)F)c(C2=NCCS2)c1CC(C)C | inactive |  |
| CCNP(=S)(OC)O/C(C)=C/C(=O)OC(C)C (stereo not given) | inactive |  |
| OC(c1ccc(Cl)cc1)(c1ccc(Cl)cc1)C(Cl)(Cl)Cl | inactive |  |
| CCCCOCN(C(=O)CCl)c1c(CC)cccc1CC | inactive |  |
| Clc1cccc(C(Cl)(Cl)Cl)n1 | inactive |  |
| Nc1c(Cl)c(Cl)nc(C(=O)O)c1Cl | inactive |  |
| CC(C)Oc1cccc(NC(=O)c2ccccc2C(F)(F)F)c1 | inactive |  |

| SMILES | outcome | AC50 |
| --- | --- | --- |
| CCSC(=O)N1CCCCCC1 | inactive |  |
| C=CCOC(=O)C(C)(C)OC(=O)c1cc(-n2c(=O)cc(C(F)(F)F)n(C)c2=O)ccc1Cl | inactive |  |
| Cc1ccc(N=CN(C)C=Nc2ccc(C)cc2C)c(C)c1 | inactive |  |
| CC1(C)CON(Cc2ccccc2Cl)C1=O | inactive |  |
| COCc1cnc(C2=NC(C)(C(C)C)C(=O)N2)c(C(=O)O)c1 (stereo not given) | inactive |  |
| CCCC(=NOCC)C1=C(O)CC(CC(C)SCC)CC1=O (stereo not given) | inactive |  |
| Nc1cnn(-c2ccccc2)c(=O)c1Cl | inactive |  |
| N#CN=C1SCCN1Cc1ccc(Cl)nc1 | inactive |  |
| Cn1c(-c2ccccc2)cc(-c2ccccc2)[n+]1C | inactive |  |
| Cc1cnc(C2=NC(C)(C(C)C)C(=O)N2)c(C(=O)O)c1 (stereo not given) | inactive |  |
| O=C(Nc1ccccc1-c1ccc(Cl)cc1)c1cccnc1Cl | inactive |  |
| Cc1nc(N(C)C)nc(OC(=O)N(C)C)c1C | inactive |  |
| COc1cc(OC)nc(NC(=O)NS(=O)(=O)c2ncccc2OCC(F)(F)F)n1 |  | 239 nM (active) |
| COc1cc(Cl)c(OC)cc1Cl | inactive |  |
| COC(=O)N(C(=O)N1CO[C@@]2(C(=O)OC)Cc3cc(Cl)ccc3C2=N1)c1ccc(OC(F)(F)F)cc1 | inactive |  |
| CCNC(=O)NC(=O)C(C#N)=NOC | inactive |  |
| CCC(C)n1c(=O)[nH]c(C)c(Br)c1=O (stereo not given) | inactive |  |
| O=C(O)c1c(Cl)ccc2cc(Cl)cnc12 | inactive |  |
| CO/N=C(/C1=NOCCO1)c1ccccc1Oc1ncnc(Oc2ccccc2Cl)c1F |  | 973 nM (active) |
| O=c1n(Cl)c(=O)n(Cl)c(=O)n1Cl | inactive |  |
